A selection: hits, their analogues and other compounds. The true share with any hit is near 6.5%.
Vaccinia mCherry: qHTS for Stage-Specific Inhibitors of Vaccinia Orthopoxvirus: mCherry Reporter Primary qHTS; Potency, µM (series often up to 36.5 µM), without a hit: top-dose activity change, negative = inhibition, hits mostly inhibitors; Vaccinia virus mCherry reporter infection, fluorescence; AID 720579, 2013; 0.63% of 310,000 active; calls by dose curve; tested in A549 cells; note: potency is the fitted concentration of half-maximal effect; nearly all actives have a fitted effect of over 35% in size
LASV entry inh: qHTS for Inhibitors of binding or entry into cells for Lassa Virus; Lassa virus pseudotype entry inhibition, cell reporter; Potency, µM (doses to about 37.9 µM), without a hit: at the highest dose activity change, negative = inhibition, most hits filed as inhibitors; 1.2% of 300,000 active; AID 540256, 2011; calls by dose curve; tested in HEK293 cells; note: potency is the fitted concentration of half-maximal effect; nearly all actives have a fitted effect of over 50% in size
HCMV antiviral: qHTS Assay for inhibitors of the human cytomegalovirus (HCMV) | AID 1259415, 2018 | HFF cells, HCMV-luciferase reporter, 72 h; hits give low values | 4.5% of 410,000 active | activity change, negative = inhibition, % at 57.5 µM; in the data active = activity change below about -60%; inconclusive = no clear call, values can overlap the other calls; inactive = above about -39%
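Two compound doses tested in HFFs infected with HCMV-luciferase, MOI 1 PFU/cell, 72 h at 37C. Lysate luminescence read with OneGlo; data normalized against buffer-only and 10uM Salinomycin inhibitor controls.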
VACV Venus inh: qHTS for Stage-Specific Inhibitors of Vaccinia Orthopoxvirus: Venus Reporter Primary qHTS; Vaccinia virus Venus reporter expression, fluorescence; Potency, µM (highest dose often 36.5 µM), without a hit: top-dose activity change, negative = inhibition, most hits filed as inhibitors; AID 720580, 2013; 0.46% of 330,000 active; calls by dose curve; tested in A549 cells; note: potency is the fitted concentration of half-maximal effect; nearly all actives have a fitted effect of over 30% in size
MARV entry inh: qHTS for inhibitors of binding or entry into cells for Marburg Virus. 1.8% of 300,000 active. AID 540276, 2011. Marburg virus pseudotyped entry inhibition, cell reporter. Potency, µM (highest dose often 37.8 µM), without a hit: at the top dose activity change, negative = inhibition, hits mostly inhibitors; calls by dose curve; tested in HEK293 cells; note: potency is the fitted concentration of half-maximal effect
FMDV antiviral: High Throughput Screening for Foot and Mouth Disease Virus Antivirals; FMDV antiviral cell-based qHTS; Potency, µM (doses to about 57.9 µM), for the others: at the highest dose activity change, negative = inhibition, most hits filed as inhibitors; 1.2% of 410,000 active; AID 1159524, 2015; calls by dose curve; tested in HEK293T cells; note: read-out not given here; potency is the fitted concentration of half-maximal effect; nearly all actives have a fitted effect of over 45% in size
The depositor's hits bear a star; i = inactive; ? = inconclusive; / = no result shown; [ ] = another dose, or the depositor's remark. % is set by controls: 0 for no effect and ±100 for the full control effect.

SMILES | Vaccinia mCherry | LASV entry inh | HCMV antiviral | VACV Venus inh | MARV entry inh | FMDV antiviral
CCOc1ccc(CN2CCCC(CO)(Cc3ccc(F)cc3)C2)cc1 (configuration not stated) | ? | -40%[46.1 µM] | 12 | -23% | 7.9µM* | 1%
Cc1nn(C(=O)c2ccc(Cl)cc2)c(C)c1S(=O)(=O)N1CCCCCC1 | 7% | 13%[46.1 µM] | 3 | -4% | / | -3%
CCOc1ccc(NC(=O)c2ccc(F)c(S(=O)(=O)NCc3ccc4c(c3)OCO4)c2)cc1 | ? | -21%[46.1 µM] | -81* | ? | / | ?
CCc1ccc(CNC(=O)C2CCCN(c3nnc(C)c4c(C)n(-c5ccccc5)nc34)C2)cc1 (configuration not stated) | -26% | -24%[46.1 µM] | -108* | -18% | / | ?
CCN=C1NC(c2ccc(F)cc2)C(C(=O)OC)=C(C)N1Cc1cccc(C(F)(F)F)c1 (configuration not stated) | / | / | 13 | / | / | /
Cc1ccc(NC(=O)c2ccc(N/N=C/c3cccc(O)c3)c([N+](=O)[O-])c2)cc1 | i | ? | -87* | ? | ? | 0%
O=C(N/N=C/c1cccc(NC(=O)c2ccc(Cl)cc2)c1)c1cccc(O)c1 | i | ? | 19 | -8% | ? | -13%
O=C(N/N=C/c1cc(Br)ccc1O)c1ccccc1Cl | ? | ? | -65* | ? | ? | 1%
Cc1nc2ccccc2c(=O)n1NC(=O)Cc1ccc(Br)cc1 | 1.8µM* | ? | 19 | -9% | -10% | 0%
CCOC(=O)C(Oc1ccc2c(-c3ccccc3)cc(=O)oc2c1C)c1ccccc1 (configuration not stated) | 0% | ? | -8 | 3% | -8% | -11%
Cc1cccc2cc(CN(CC3CCCO3)C(=O)c3cccc(F)c3)c(N(C)C)nc12 (configuration not stated) | -14% | / | / | 3% | / | -5%
CCc1cccc(NC(=O)Cn2c(=O)n(CC(=O)NCCc3ccccc3)c(=O)c3ccccc32)c1 | ? | ? | -39 | ? | 12%[46.1 µM] | -25%
Cn1c(SCC(=O)N2CCN(c3cccc(Cl)c3)CC2)nnc1-c1ccncc1 | / | -18% | -67* | / | -26% | ?
C(=NCc1ccccc1)N1c2ccccc2-n2cccc2C1CCc1ccccc1 (configuration not stated) | / | / | 53 | / | / | /
CCOC(=O)c1nc(Nc2ccc(C(=O)OC(C)C)cc2)c2ccccc2n1 | -28% | -6%[46.1 µM] | -34 | -17% | 0%[46.1 µM] | -15%
CCc1ccccc1NC(=O)Cn1c(=O)oc2ccccc21 | -21% | -11%[46.1 µM] | 0 | -13% | / | -18%
N=c1c2c(-c3ccccc3)c(-c3ccccc3)n(Cc3ccco3)c2ncn1Cc1ccco1 | / | ? | -13 | 11µM* | ? | 25µM*
O=[N+]([O-])c1ccc(N/N=C2/CCCCC2c2ccccn2)cc1 (configuration not stated) | -21% | ? | 17 | -6% | 1.1µM* | -17%
Cc1c(C(=O)NCc2ccccn2)oc2ccc(Br)cc12 | 97% | 20% | 31 | -11% | 21% | 36%
Cc1ccc2c(c1)CCC2=O | i | / | / | -14% | / | /
CCOC(=O)C1=C(C)N(c2ccc(OC)cc2)C(=O)/C1=C\c1cccs1 | / | -5% | -62* | / | -2% | ?
COc1ccc(C(=O)/C=C/c2ccc(OC(=O)c3cc(OC)c(OC)c(OC)c3)cc2)cc1 | -9% | ? | 28 | -7% | ? | ?
Cc1ccc(C)c(N2CCN(CCCNC(=O)c3ccc4nc(C(C)C)oc4c3)CC2)c1 | -17%[7.34 µM] | ? | -39 | -20%[7.34 µM] | / | ?
N/C(=N\N=C\c1ccc(Cl)cc1)N/N=C/c1ccc(Cl)cc1 | / | / | 6 | / | / | /
COCc1c(C(=O)N2CCN(c3ccccc3)CC2)cnn1-c1nccc(-c2ccco2)n1 | -21% | / | / | -11% | / | 1%
SMILES | Vaccinia mCherry | LASV entry inh | HCMV antiviral | VACV Venus inh | MARV entry inh | FMDV antiviral
COC(=O)N(C)C[C@H]1OCc2cn(nn2)CCCC(=O)N([C@H](C)CO)C[C@@H]1C | / | / | 21 | / | / | /
CN(C)c1ccc(C(=O)C=Cc2ccc([N+](=O)[O-])cc2)cc1 | ? | / | -19 | -23% | / | -5%
Cc1cc(NC(=O)CCS(=O)(=O)c2nc(-c3ccccc3)cc(C(F)(F)F)n2)no1 | / | ? | -104* | ? | ? | 25µM*
COc1cccc(-c2n[nH]c3ccnc(-c4cccc(C(C)=O)c4)c23)c1 | / | / | -21 | / | / | /
COc1ccc(OC)c(NS(=O)(=O)c2ccc(N3CCCC3=O)cc2)c1 | / | ? | -73* | ? | ? | -16%
CCCCCCNC(=O)Nc1ccccc1 | / | 10% | 52 | / | -16% | 0%
Cc1ccc(C(=O)Oc2csc(=S)n2C(=O)c2ccc(C)cc2)cc1 | -7% | -15% | -62* | -3% | 5% | /
COc1ccc(CNC(=O)C2CCN(S(=O)(=O)c3ccc4c(ccn4C)c3)CC2)cc1 | -7% | -4%[46.1 µM] | 0 | -11% | 6%[46.1 µM] | -16%
CCCCNc1c(-c2ccc(OC)c(SC3CCCCC3)c2)nc2cc(C)ccn12 | -49% | / | -19 | ? | / | 25µM*
COc1ccc(C(=O)Nc2nnc(SCC(=O)NC3CC3)s2)cc1 | i | ? | 94 | -8% | 10µM* | 6%
Cc1cccc(NC(=O)c2cccc(OC(=S)N3CCOCC3)c2)c1C | -11% | 5% | 7 | -11% | 9% | 7%
COCCNC(=O)c1ccc(N2CCCCC2)c(NS(=O)(=O)c2ccc(C)cc2)c1 | / | -3% | 16 | -28% | 3% | 56%
O=C(Nc1cccc2ccccc12)c1csc([C@@H]2O[C@H](CO)[C@@H](O)[C@H]2O)n1 | i | / | -8 | 2% | / | -6%
CCCCNC(=O)O[C@H]1CC[C@@]23CCCN2C(=O)CCC[C@H]3[C@H]1Cc1ccccc1 | / | / | -17 | / | / | /
CCOC(=O)C(NC(C)=O)C(OC(C)=O)c1cccc(N(CCCl)CCCl)c1 (configuration not stated) | / | ? | -64* | -24% | ? | -7%
CCCOc1ccccc1C1CC(=O)Nc2cc3c(cc21)OCCO3 (configuration not stated) | ? | ? | / | ? | 2.8µM* | 22µM*
Nc1nc(N)nc(-c2cccc([N+](=O)[O-])c2)n1 | -3% | / | 8 | 2% | / | 6%
CCC1CCCCN1S(=O)(=O)c1ccc(C(=O)Nc2nnc(-c3ccccc3Cl)o2)cc1 (configuration not stated) | ? | ? | / | -26% | ? | -3%
O=C(Nc1ccncc1)c1cccn(Cc2ccccc2)c1=O | i | -27%[46.1 µM] | -75* | -12% | ? | ?
Cc1ccccc1Cc1c(C)nc2c(-c3ccccc3)c(C)[nH]n2c1=O | ? | ? | -37 | -21% | ? | ?
Cc1cccc(/C=N/NC(=O)c2cc(-c3cccnc3)nc3ccccc23)c1 | 3% | / | ? | -2% | -3%[46.1 µM] | -5%
CN(CC(=O)Nc1c(Cl)cccc1Cl)C(=O)Cc1ccsc1 | -20% | -10% | 0 | -8% | 7% | -9%
